Source: PubChem (National Center for Advancing Translational Sciences (NCATS))
MCF10A rereplic: A quantitative high throughput screen for small molecules that induce DNA re-replication in MCF 10a normal breast cells | MCF 10A DNA re-replication, Hoechst nuclear intensity, 48 h | hit rate 2.9% among 350,000 | Potency, µM (highest dose often 46.1 µM), for inactives: top-dose activity, positive = re-replication, actives largely listed as activators | AID 624296, 2012; further: % of control where 0% means no effect; nearly all actives have a fitted effect of over 50% in size
HT1080 IDH1KD tx: qHTS for induction of synthetic lethality in tumor cells producing 2HG: qHTS for the HT-1080-IDH1KD cell line; hit rate 2% among 360,000; Potency, µM (series often up to 46.1 µM), inactives show top-dose activity, negative = toxicity, most hits filed as cytotoxic; HT-1080 IDH1 knockdown viability, ATP luminescence, 48 h;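 further: 0% = DMSO wells and -100% = cell-free medium wells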
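Using the IDH1-knockdown HT-1080 line run in the same batch and compound series as the NT line, viability after 48 h at 37 °C was determined by CellTiter-Glo luminescence and expressed as % activity.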
HT1080NT lethal: qHTS for induction of synthetic lethality in tumor cells producing 2HG: qHTS for the HT-1080-NT fibrosarcoma cell line; HT-1080-NT fibrosarcoma viability, CellTiter-Glo ATP luminescence, 48 h; Potency, µM (highest dose often 46.1 µM), for the others: top-dose activity, negative = less viability, most hits filed as cytotoxic; hit rate 1.6% among 360,000; AID 686970, 2013;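 further: NT is the 2HG producing partner of a matched IDH1 knockdown line; 0% = DMSO-treated cells and -100% = media-only wells without cells; nearly all actives have a fitted effect of over 55% in size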
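Fibrosarcoma NT cells, 750 per well in 5% FBS RPMI, were exposed to compound for 48 hours. Viability: CellTiter-Glo luminescence.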
KB-V1 MDR tox: qHTS assay for MDR1-selective chemotherapeutics: Primary screen using the drug-selected MDR subline cells KB-V1 | hit rate 3.4% among 400,000 | Potency, µM (titrated, usually from 46.1 µM), usual class: cytotoxic | KB-V1 MDR cells viability, CellTiter-Glo, 72 h | AID 1347076, 2019; further: on the % scale 0 is the no-effect control and ±100 the full control effect; nearly all actives have a fitted effect of over 60% in size
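qHTS viability screen in drug-selected KB-V1 MDR cells: 72 h compound treatment at 37 degrees C, ATP luminescence end point.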
SW480 rerep: A quantitative high throughput screen for small molecules that induce DNA re-replication in SW480 colon adenocarcinoma cells; SW480 DNA re-replication, Hoechst DNA content imaging, 48 h; Potency, µM (titrated, usually from 46.1 µM), inactives show at the top dose re-replication activation, actives largely listed as activators; hit rate 1.8% among 340,000; further: % of control where 0% means no effect; nearly all actives have a fitted effect of over 55% in size
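Quantitative HTS format with DMSO vehicle controls; 48 hr drug incubation at 37 C, then 40 min Hoechst staining and scanning imager measurement at 405 nm excitation.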
KB-3-1 tox: qHTS assay for MDR1-selective chemotherapeutics: Primary screen using the parental adenocarcinoma cell KB-3-1. hit rate 1.4% among 400,000. Potency, µM (titrated, usually from 46.1 µM), most hits filed as cytotoxic. KB-3-1 viability, CellTiter-Glo ATP luminescence, 72 h. AID 1347075, 2019; further: on the % scale 0 is the no-effect control and ±100 the full control effect; nearly all actives have a fitted effect of over 60% in size
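72 h, 37 °C compound treatment of KB-3-1 parental cells; CellTiter-Glo added, 10 min, luminescence read. Data corrected against DMSO-only plates and normalized before curve fitting.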
An asterisk follows results filed as active; i = inactive; ? = inconclusive; / = no result shown; [ ] = dose if it differs, or a comment. Hits are enriched below; roughly 8% of the tested compounds scored in any of these assays. The call rests on the fitted dose curve; in most records, active means well fitted curve in the direction sought with a large enough effect; inconclusive means small, poorly fitted or top-dose-only effect, or another doubt; inactive means no such curve, though single readings can be large; an effect the other way counts as inactive or inconclusive. Potency means the concentration at half of the fitted maximal effect.

SMILES | MCF10A rereplic | HT1080 IDH1KD tx | HT1080NT lethal | KB-V1 MDR tox | SW480 rerep | KB-3-1 tox
COc1ccc(S(=O)(=O)N(CC(=O)NCCSc2ccccc2)c2ccc(Cl)cc2)cc1 | / | / | / | i | / | i
Nc1cc(=O)nc(SCC(=O)Nc2ccc(F)cc2)n1-c1ccccc1Cl | / | / | / | i | / | ?
CCOC(=O)c1cccc(C2=CC(=O)C[C@H](c3ccc(OC)cc3)C2)c1 | ? | 0% | -2% | i | 3% | i
CC1(C(=O)NCC2CC2)Cc2c(-c3cccc(C(N)=O)c3)ccnc2O1 (stereo not given) | / | 0% | -16% | ? | / | i
Cc1c(C(=O)NCc2cccc(Cl)c2)sc2nc[nH]c(=O)c12 | / | / | / | i | / | i
CCOc1ccc(Nc2oc(-c3cccc(Cl)c3)nc2C#N)cc1 | 16µM* | 6% | 19% | i | ? | i
CCc1ccc(N(C(=O)CNC(=O)c2cccs2)C(C(=O)NC(C)(C)C)c2cc(OC)c(OC)c(OC)c2)cc1 (stereo not given) | ? | -6% | 4% | i | 0% | i
Cc1ccccc1C(=O)NC1(C(F)(F)F)C(=O)Nc2c1c(=O)[nH]c(=O)n2-c1ccc(F)cc1 (stereo not given) | / | / | / | i | / | i
COc1ccccc1-c1cc(-c2ccccc2)nc(SC(C(N)=O)c2ccccc2)c1C#N (stereo not given) | ? | ? | ? | ? | 9.2µM* | i
Cc1cc(N/N=C/c2ccccc2[N+](=O)[O-])nc(-n2nc(C)cc2C)n1 | 7% | -28% | ? | ? | 23% | ?
c1cc2[nH]snc2c2nc(C3CC3)nc12 | 21µM* | ? | -27% | ? | 20% | ?
COc1ccc(C(CNC(=O)C(CCSC)NC(=O)c2ccccc2Cl)N2CCCCC2)cc1 (stereo not given) | 3% | -2% | -3% | 23µM* | 0% | i
CCOC(=O)CC1CCCCN1C(=O)c1cc(COc2cccc3cnccc23)on1 (stereo not given) | ? | 4.1µM* | 23µM* | ? | -31% | i
CC1CCCCN1C(=O)COc1ccc(F)cc1 (stereo not given) | 13% | 1% | 3% | i | -10% | i
O=Cc1ccccc1OCCOc1ccccc1C=O | 17% | 7.1µM* | 10µM* | i | ? | i
O=C1CC(c2cccc(Br)c2)c2cc3c(cc2N1)CCC3 (stereo not given) | ? | 4.5µM* | 4.5µM* | 7.3µM* | -3% | 18µM*
COc1ccccc1CNC(=O)C1CC2Cn3c(nc4ccccc43)C2N1C (stereo not given) | -1% | -7% | 2% | ? | -30%[9.22 µM] | i
CCOc1ccccc1-n1nnnc1SCC(=O)NCc1ccco1 | 8% | 1% | 0% | i | -3% | i
O=C1C=CC(=O)N1Cc1ccncc1 | -3% | 13% | 6% | i | -4% | i
COc1ccc([C@H]2CC(=O)C[C@@H](CCn3cc(-c4ccncc4)nn3)O2)cc1 | / | 2% | 7% | i | / | i
COc1cccc(-c2cnc(C(O)c3cccc(CN4CCCCC4)c3)[nH]2)c1 (stereo not given) | / | 5% | 8% | i | / | i
c1ccc(-c2cn3nc(-c4ccccc4)c(-c4ccccc4)nc3n2)cc1 | 7.3µM* | 9% | 14% | 13µM* | 9.2µM* | i
CCn1c(CCNC(=O)c2ccc(OC)c(OC)c2)nc2ccccc21 | 0% | 3% | 9% | 3.7µM* | 1% | i
Cc1cccc(Cn2c(=O)n(CCCC(=O)NCc3ccco3)c(=O)c3ccccc32)c1 | ? | ? | ? | 15µM* | 21µM* | 9.2µM*
COc1cc(/C=C2/SC(=O)NC2=O)ccc1OC(=O)c1ccco1 | ? | -22% | -6% | ? | 0% | 10µM*
